The text below walks through data of PubChem BioAssay (Tox21).

Assay [1] is described as follows: A CellTox Green Cytotoxicity Assay to monitor cytotoxicity in HEK293 cells - 8 hour (AID 1224884). Note: nearly all actives have a fitted effect of over 35% in size. Summed up: (§1)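 Tox21 screen in HEK293: membrane-impermeant cyanine dye fluoresces on binding dead-cell DNA; compound pinned 5 h post-seeding, plates held at 37 C, signal read repeatedly through 40 h.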
A short description of assay [2]: qHTS RealTime-Glo MT Cell Viability Assay in HepG2 cells - 16 hour (AID 1224885). Note: nearly all actives have a fitted effect of over 50% in size. An outline of the steps:
(§2)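 Tox21 10K library screened in qHTS format on HepG2 cells carrying RealTime-Glo reagents. Compounds were added after a 5 h preincubation, and the luminescent signal from continuous culture was measured repeatedly during 40 h treatment.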
In general terms: Quantitative high-throughput screening tests each substance at several concentrations.

Assay [3] in a line: qHTS RealTime-Glo MT Cell Viability Assay in HEK293 cells - 24 hour (AID 1224886). Note: nearly all actives have a fitted effect of over 50% in size. Note: potency is the fitted concentration of half-maximal effect. Summed up: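 Luminescence generated by NanoLuc from substrate produced by living HEK293 cells served as the viability signal. Each value reflects the reading at its stated time point during continuous 40 h compound exposure at 37 C.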
Assay [4] is described as follows: qHTS RealTime-Glo MT Cell Viability Assay in HEK293 cells - 8 hour (AID 1224887). Note: top concentration of the series differs between compounds; nearly all actives have a fitted effect of over 50% in size. An outline of the steps:
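HEK293 + NanoLuc + prosubstrate, 600 cells/well; 5 h, 37 C/5% CO2; compound 23 nL in DMSO by pintool; 37 C; luminescence read at 0, 8, 16, 24, 32 and 40 h time points.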

The nature of assay [5]: A CellTox Green Cytotoxicity Assay to monitor cytotoxicity in HEK293 cells - 16 hour (AID 1224888). Note: nearly all actives have a fitted effect of over 35% in size. An outline of the steps: as §1
Assay [6] is described as follows: qHTS RealTime-Glo MT Cell Viability Assay in HepG2 cells - 0 hour (AID 1224889). Note: nearly all actives have a fitted effect of over 50% in size. Summed up:
as §2

Assay [7] in a line: A CellTox Green Cytotoxicity Assay to monitor cytotoxicity in HepG2 cells - 8 hour (AID 1224890). Note: nearly all actives have a fitted effect of over 45% in size. An outline of the steps: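 Measurements at 0, 8, 16, 24, 32 and 40 h of treatment captured CellTox Green fluorescence in HepG2 cells that had been co-plated with reagent and preincubated 5 h at 37 C/5% CO2.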
Assay [8] can be described thus: qHTS assay to identify small molecule antagonists of the estrogen receptor alpha (ER-alpha) signaling pathway using the BG1 cell line in the presence of 0.1 nM 17-beta-estradiol - cell viability counter screen (AID 1259241). Note: nearly all actives have a fitted effect of over 40% in size. Summed up:
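Estradiol-stimulated (0.1 nM) VM7Luc4E2 cells exposed to compounds 22 hr; viability measured by fluorescence of cleaved CellTiter-Fluor substrate after 30 min.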

Assay [9] in a line: qHTS assay to identify small molecule antagonists of the androgen receptor (AR) signaling pathway using the MDA cell line in the presence of 0.5 nM R1881 - cell viability counter screen (AID 1259242). Note: nearly all actives have a fitted effect of over 45% in size. Summed up: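 Concentration-response screen of compounds for toxicity in MDA-kb2 reporter cells: 16 hr at 37C with 0.5 nM R1881, endpoint live-cell protease fluorescence measured in the reporter wells.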

Assay [10] has as its target Androgen receptor (Homo sapiens) (UniProt P10275). Description: qHTS assay to identify small molecule antagonists of the androgen receptor (AR) signaling pathway using the MDA cell line in the presence of 0.5 nM R1881 (AID 1259243). Note: nearly all actives have a fitted effect of over 50% in size. Summed up:
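With R1881 held at 0.5 nM (final), compound effects on MMTV-luciferase expression in MDA-kb2 cells were scored by luminescence after a 16 hr, 37C incubation.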

Assay [11] can be described thus: qHTS assay to identify small molecule HDAC inhibitors (AID 1259364).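 Note: wild-type HCT-116 cells with endogenous class I/II HDAC activity; top concentration of the series differs between compounds; nearly all actives have a fitted effect of over 45% in size.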 An outline of the steps: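 Screening used wild-type human colon HCT-116 cells incubated overnight, dosed with compounds for 2 hours, and assayed with a homogeneous luminogenic HDAC I/II reagent for 30 minutes at room temperature.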
Assay [12] is described as follows: qHTS assay to identify small molecule HDAC inhibitors - cell viability counter screen (AID 1259365). An outline of the steps: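 After overnight seeding at 1,500 cells per well, wild-type HCT-116 cultures took up compounds in DMSO for 2hr at 37 C. Viable cell content came from luminescence with CellTiter-Glo.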
The nature of assay [13]: qHTS assay to identify small molecule antagonists of the sonic hedgehog signaling (Shh) pathway - cell viability counter screen (AID 1259367). Note: nearly all actives have a fitted effect of over 55% in size. Summed up: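 CellTiter-Fluor signal in conditioned medium-stimulated 3T3 Gli1-Luc cells, 23 hr compound exposure, 37C.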
A short description of assay [14]: qHTS assay to identify small molecule agonists of the sonic hedgehog signaling (Shh) pathway (AID 1259368; calls by dose curve;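 note: NIH/3T3-derived 3T3Gli1-Luc cells carrying a stable Gli1-driven firefly luciferase reporter; series mostly up to about 92 µM; nearly all actives have a fitted effect of over 15% in size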). Summed up: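 Hedgehog pathway agonism scored by increased firefly luciferase luminescence in 3T3Gli1-Luc cells treated 24 hr at 37 C; detection used a 30 min room-temperature reagent incubation.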
Assay [15] can be described thus: qHTS assay to identify small molecule antagonists of the sonic hedgehog signaling (Shh) pathway (AID 1259369; calls by dose curve; note: nearly all actives have a fitted effect of over 45% in size; note: potency is the fitted concentration of half-maximal effect). An outline of the steps:
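NIH/3T3 stable Gli1-Luc clone, 2,000 cells/well, 4hr settle; cpd + conditioned medium 24hr; Luc reagent 30min RT; luminescence.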

Assay [16] can be described thus: qHTS assay to identify small molecule agonists of the sonic hedgehog signaling (Shh) pathway - cell viability counter screen (AID 1259366). Note: nearly all actives have a fitted effect of over 50% in size. Summed up:
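Same-well cytotoxicity read. Gli1-Luc reporter 3T3 cells; compounds 24hr, 37C/5% CO2; CellTiter-Fluor fluorescence.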

The target of assay [17] is Estrogen receptor beta (Homo sapiens) (UniProt Q92731). The assay can be described thus: qHTS assay to identify small molecule agonists of the estrogen receptor beta (ER-beta) signaling pathway (AID 1259377; active = well fitted activation curve with a large enough effect in the signal ratio in the repeat runs, not every such curve was filed as active; the % refers to the signal ratio). Summed up: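 Read-out: beta-lactamase FRET fluorescence. Cell line: ER-beta-UAS-bla HEK293T in 2% charcoal-stripped FBS. Exposure: 16 hr at 37C. Substrate step: 2 h at room temperature.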

For assay [18] the target is unchanged. Description: qHTS assay to identify small molecule antagonists of the estrogen receptor beta (ER-beta) signaling pathway (AID 1259378; active = well fitted inhibition curve with a large enough effect in the signal ratio in the repeat runs, not every such curve was filed as active; the % refers to the signal ratio). An outline of the steps:
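Antagonist mode: compounds added to beta-lactamase reporter HEK293T ER-beta-UAS cells stimulated with E2 (1nM final), 16 hr at 37C. LiveBLAzer B/G FRET substrate, 2 hours room temperature, fluorescence read-out.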

Assay [19] addresses Estrogen receptor (Homo sapiens) (UniProt P03372). Description: qHTS assay to identify small molecule antagonists of the estrogen receptor alpha (ER-alpha) signaling pathway using the BG1 cell line in the presence of 0.1 nM 17-beta-estradiol (AID 1259244). Note: nearly all actives have a fitted effect of over 50% in size. Summed up: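 Compounds were tested against 0.1 nM (final) 17beta-estradiol in VM7Luc4E2 cells, which express full-length ER-alpha and an ERE-luciferase reporter; luminescence was recorded following 22 h exposure.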

Values without a mark were called inactive. Records with an inconclusive call do not appear. Calls of active or inactive are those of the source. Unless noted, calls come from the whole dose curve; as a rule, active = well fitted curve in the direction sought with a large enough effect in the repeat runs; inconclusive = weak or mixed curves; inactive = no such curve, though single readings can be large; an effect the other way counts as inactive or inconclusive.

Sequence of Estrogen receptor beta (Homo sapiens) (Q92731 whole entry, looked up): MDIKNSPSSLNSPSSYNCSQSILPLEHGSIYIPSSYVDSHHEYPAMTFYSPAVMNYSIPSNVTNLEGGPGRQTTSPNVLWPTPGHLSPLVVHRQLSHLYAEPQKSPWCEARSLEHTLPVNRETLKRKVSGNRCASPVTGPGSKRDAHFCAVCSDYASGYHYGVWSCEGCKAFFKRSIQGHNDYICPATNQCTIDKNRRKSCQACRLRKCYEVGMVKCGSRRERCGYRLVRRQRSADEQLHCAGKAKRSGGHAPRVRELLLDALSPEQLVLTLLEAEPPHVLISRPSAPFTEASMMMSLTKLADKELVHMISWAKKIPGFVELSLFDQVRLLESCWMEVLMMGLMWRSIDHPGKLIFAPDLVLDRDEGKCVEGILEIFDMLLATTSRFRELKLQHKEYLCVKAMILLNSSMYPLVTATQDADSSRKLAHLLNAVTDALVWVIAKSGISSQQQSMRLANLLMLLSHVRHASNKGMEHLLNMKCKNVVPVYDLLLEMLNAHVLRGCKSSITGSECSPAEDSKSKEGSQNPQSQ
Sequence of Androgen receptor (Homo sapiens) (P10275 whole entry, looked up): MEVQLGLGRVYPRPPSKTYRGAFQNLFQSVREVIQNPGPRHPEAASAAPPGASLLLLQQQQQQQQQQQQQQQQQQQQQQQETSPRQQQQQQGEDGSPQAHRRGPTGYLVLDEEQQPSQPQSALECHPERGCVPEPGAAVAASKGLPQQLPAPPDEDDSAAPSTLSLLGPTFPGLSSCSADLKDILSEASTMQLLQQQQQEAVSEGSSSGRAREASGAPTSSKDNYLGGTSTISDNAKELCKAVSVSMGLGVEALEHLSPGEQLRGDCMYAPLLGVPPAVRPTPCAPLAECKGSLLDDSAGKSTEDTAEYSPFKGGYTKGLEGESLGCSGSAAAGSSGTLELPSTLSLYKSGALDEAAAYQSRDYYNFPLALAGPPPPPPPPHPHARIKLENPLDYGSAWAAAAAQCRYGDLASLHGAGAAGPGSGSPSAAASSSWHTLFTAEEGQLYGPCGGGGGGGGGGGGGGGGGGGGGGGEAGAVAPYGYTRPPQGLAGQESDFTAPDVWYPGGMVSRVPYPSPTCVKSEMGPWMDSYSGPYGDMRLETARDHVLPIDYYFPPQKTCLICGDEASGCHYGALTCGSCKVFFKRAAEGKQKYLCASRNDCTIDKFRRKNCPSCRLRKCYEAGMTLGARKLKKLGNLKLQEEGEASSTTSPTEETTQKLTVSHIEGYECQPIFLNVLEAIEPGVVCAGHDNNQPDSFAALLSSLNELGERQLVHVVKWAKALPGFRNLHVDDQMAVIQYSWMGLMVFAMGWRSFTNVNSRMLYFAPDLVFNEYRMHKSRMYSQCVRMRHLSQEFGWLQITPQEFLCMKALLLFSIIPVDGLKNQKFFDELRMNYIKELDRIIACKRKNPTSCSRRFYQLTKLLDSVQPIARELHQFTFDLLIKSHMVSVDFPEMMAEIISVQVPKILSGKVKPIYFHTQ
Sequence of Estrogen receptor (Homo sapiens) (P03372 whole entry, looked up): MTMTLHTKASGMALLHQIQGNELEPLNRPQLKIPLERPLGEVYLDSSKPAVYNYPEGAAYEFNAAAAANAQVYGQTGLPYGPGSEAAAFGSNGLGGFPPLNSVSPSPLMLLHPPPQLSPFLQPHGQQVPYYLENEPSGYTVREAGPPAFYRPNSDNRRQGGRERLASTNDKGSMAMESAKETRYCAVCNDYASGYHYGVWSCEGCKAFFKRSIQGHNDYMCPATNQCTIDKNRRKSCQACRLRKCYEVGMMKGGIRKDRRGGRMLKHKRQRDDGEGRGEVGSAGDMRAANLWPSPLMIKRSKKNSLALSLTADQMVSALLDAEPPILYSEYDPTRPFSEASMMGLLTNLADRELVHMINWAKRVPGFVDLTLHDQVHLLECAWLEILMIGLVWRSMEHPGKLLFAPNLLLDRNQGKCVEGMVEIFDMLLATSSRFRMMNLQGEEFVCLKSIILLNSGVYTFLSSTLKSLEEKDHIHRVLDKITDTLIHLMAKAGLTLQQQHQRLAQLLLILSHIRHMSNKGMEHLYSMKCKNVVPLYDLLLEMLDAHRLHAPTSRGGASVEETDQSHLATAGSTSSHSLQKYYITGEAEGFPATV

Take `C=Cc1ccncc1`: the Potency result in assay [1], in assay [2], in assay [3], in assay [4], in assay [5] and in assay [6] was “inactive” throughout. The Potency result in assay [7], in assay [8], in [9], in [10], in assay [11] and in [12] was “inactive” each time. Moreover, the Potency result in assay [13], in assay [14] and in assay [15] was “inactive” throughout.

With `O=C1CCC/C=C\CCCCCCCCCC1`, the Potency result in assay [1], in [2], in [3], in [4], in assay [5] and in assay [6] was “inactive” each time. For the same compound, the Potency result in [7], in assay [8], in assay [9], in [11], in [12] and in assay [16] was “inactive” each time. The Potency entry in assay [14] and in assay [18] was “inactive” in each case. The outcome in assay [17] was inactive.

In the case of `[Cl][Eu]([Cl])[Cl]`, the Potency entry in [1], in [2], in [3], in assay [4], in assay [5] and in assay [6] was “inactive” throughout. Moreover, the Potency entry in [7], in [8], in assay [9], in assay [19], in assay [11] and in assay [12] was “inactive” in each case. Besides, in assay [14], the Potency entry was “inactive”. Also, the Potency in assay [15] is 7.7 µM (active).

Turning to `CC(C)(C)c1cc(CCC(=O)OCCSCCOC(=O)CCc2cc(C(C)(C)C)c(O)c(C(C)(C)C)c2)cc(C(C)(C)C)c1O`, the Potency result in assay [1], in assay [2], in assay [3], in assay [4], in [5] and in assay [6] was “inactive” throughout. Also, the Potency entry in assay [7], in [8], in [9], in [10], in assay [19] and in [11] was “inactive” each time. In addition, the Potency result in assay [12], in assay [16], in [13], in [14], in assay [15] and in assay [18] was “inactive” throughout. Further, the call in assay [17] was inactive.

Turning to `S=C1NC=NC2N=CNC12` (stereo unspecified), the Potency result in assay [1], in assay [2], in [4], in assay [5], in [6] and in assay [7] was “inactive” throughout. In addition, the Potency entry in [8], in [9], in [11], in assay [12], in [13] and in assay [14] was “inactive” throughout. The Potency result in assay [15] is “inactive”. Also, in [3], the Potency was 21.9 µM (active).

In the case of `O=C(c1ccccc1)c1ccc(Cl)cc1`, the Potency result in [1], in [2], in assay [3], in assay [4], in assay [5] and in [6] was “inactive” each time. Also, the Potency result in [7], in [8], in [9], in [19], in assay [11] and in assay [14] was “inactive” throughout.

As for `Nc1cc([N+](=O)[O-])cc(Cl)c1O`, the Potency result in [1], in [2], in assay [3], in [4], in assay [5] and in assay [6] was “inactive” in each case. In addition, the Potency entry in assay [7], in assay [8], in assay [9], in assay [19], in assay [11] and in assay [12] was “inactive” each time. In addition, the Potency result in [13], in assay [14] and in [15] was “inactive” throughout. In assay [17], the outcome was inactive.

As to `C=C(C)CCO`, the Potency entry in assay [1], in assay [2], in [3], in assay [4], in assay [5] and in assay [6] was “inactive” throughout. The Potency entry in [7], in assay [8], in assay [9], in assay [10], in [19] and in assay [11] was “inactive” throughout. Besides, the Potency result in [12], in [16], in assay [13] and in assay [14] was “inactive” in each case.
